# Measurements reported in PubChem BioAssay.
# Values joined by “and” are separate entries in the source; they are usually repeats but may differ in a detail not shown here. Equal entries are not always repeated. Inconclusive results are not listed. Active and inactive are the calls of the source. Unless noted, the rule behind the calls is not given here.
# Assays:
# [1] = kinase inhibitors against Plasmodium liver-stage infection, cell-based, known kinase inhibitor set, luminescence, hepatoma host viability (AID 624392); conditions: Plasmodium liver stage in hepatoma cells, luciferase luminescence, concentration not given here; liver cell % of control: measured here: host liver cell viability; parasite % of control: stronger effect = lower value;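 note: infected cells incubated roughly two days before readout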
# [2] = modulators of glucocorticoid suppression of NF-kB, cell-based, luciferase, IL-1B stimulus, dexamethasone (AID 624486); conditions: NF-kB luciferase reporter, IL-1B + dexamethasone, luminescence; percent of negative control (+Dex): actives lie on both sides, concentration not given here; z-score: measured here: IL-1B alone, no Dex;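 for percent of negative control (+Dex): 100% = mean signal of vehicle control wells on the plate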
# [3] = kinase inhibitors altering Pseudomonas killing of worms, whole organism (AID 651566);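 note: tested at 14 µM; sign flipped so higher z means a lower ratio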; conditions: C. elegans killed by P. aeruginosa, survival ratio
# [4] = target: Cellular tumor antigen p53 (Homo sapiens) (UniProt P04637); experiment: kinase inhibitors altering GFP-p53 stability in HPV16-positive cells, imaging, known kinase inhibitor set, EGFP/DsRed ratio (AID 1053116); conditions: stronger effect = higher value; EGFP object count: measured here: GFP-p53 positive objects count;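 note: cells exposed to compounds for 24 h at 37 °C before reading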
# Chain of Cellular tumor antigen p53 (Homo sapiens) (P04637 whole entry, looked up): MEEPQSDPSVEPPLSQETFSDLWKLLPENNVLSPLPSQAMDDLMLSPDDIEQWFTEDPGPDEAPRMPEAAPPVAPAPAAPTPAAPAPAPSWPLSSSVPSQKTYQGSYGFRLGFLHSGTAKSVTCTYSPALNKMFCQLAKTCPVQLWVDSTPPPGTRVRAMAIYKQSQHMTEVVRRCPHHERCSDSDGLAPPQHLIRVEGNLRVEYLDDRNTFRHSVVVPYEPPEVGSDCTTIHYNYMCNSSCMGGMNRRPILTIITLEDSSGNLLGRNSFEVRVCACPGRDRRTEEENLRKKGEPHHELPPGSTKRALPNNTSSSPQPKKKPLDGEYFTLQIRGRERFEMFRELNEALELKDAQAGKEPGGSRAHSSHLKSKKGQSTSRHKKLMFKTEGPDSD
# [5] = IRF3 reporter activation in THP-1 macrophages, cell-based, PMA-stimulated THP-1, luminescence (AID 1053176); conditions: PMA-differentiated THP-1, IRF3 reporter luminescence; stronger effect = higher value
# [6] = target: Single-stranded DNA-binding protein (Escherichia coli (strain K12)) (UniProt P0AGE0); experiment: E. coli SSB displacement from DNA, counter-screen for HCV NS3 helicase inhibitor project, biochemical, fluorescence polarization, NIH Clinical Collection (AID 743271; in the data active = inhibition above about 28%); conditions: stronger effect = higher value, concentration not given here
# [7] = fluorescence interference in NS3h assay format, artefact control for HCV NS3 helicase inhibitor project, biochemical, NIH Clinical Collection (AID 743272); conditions: fluorescence interference counterscreen, stronger effect = lower value;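 note: HCV NS3 helicase with a Cy5 labelled single stranded DNA probe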
# [8] = growth inhibition of DIPG glioma cells, dose response, cell-based, SU-DIPG-XIII, MIPE5.0, CellTiter-Glo, qHTS (AID 1347064; cut-off not given, nearly all actives have AC50 up to about 23 µM;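 for AC50: cells exposed to compound for 48 hours before the viability read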); conditions: SU-DIPG-XIII viability, CellTiter-Glo ATP luminescence
# [9] = LFS_MB_1R medulloblastoma cell growth inhibition, synergistic combos for chromothripsis tumors, cisplatin or BGB combos (AID 1671452; in the data active = inhibition above about 80%;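 note: cells exposed for 96 hours before readout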); conditions: LFS_MB_1R medulloblastoma cells, stronger effect = higher value
# [10] = CRL2098 osteosarcoma cell growth inhibition, synergistic combos for chromothripsis tumors, BGB or cisplatin IC20 combos (AID 1671454; in the data active = inhibition above about 80%;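 note: cells exposed for 96 h before readout; 0% = vehicle DMSO and 100% = killing by high DMSO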); conditions: CRL2098 osteosarcoma cells, drug combinations, stronger effect = higher value
# [11] = HD-MB03 medulloblastoma cell growth inhibition, synergistic combos for chromothripsis tumors, BGB or cisplatin IC20 combos (AID 1671455; in the data active = inhibition above about 83%;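 note: 0% = vehicle DMSO and 100% = high DMSO as cytotoxic control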); conditions: HD-MB03 medulloblastoma cells, stronger effect = higher value
# [12] = UWB1.289 ovarian carcinoma cell growth inhibition, synergistic combos for chromothripsis tumors, BGB or cisplatin combos (AID 1671456; in the data active = inhibition above about 80%;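 note: cells exposed to compound for four days; 0% = vehicle DMSO and 100% = killing by high DMSO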); conditions: UWB1.289 ovarian carcinoma cells, stronger effect = higher value
# [13] = LFS_MB_2R medulloblastoma cell growth inhibition, synergistic combos for chromothripsis tumors, cisplatin combos (AID 1671457; in the data active = inhibition above about 80%;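 note: cells exposed to compound for four days before readout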); conditions: LFS_MB_2R medulloblastoma cells, stronger effect = higher value
# [14] = UWB1.289_BRCA1 ovarian cancer growth, cell-based, BGB or cisplatin combinations (AID 1671459; in the data active = inhibition above about 80%); conditions: UWB1.289 BRCA1 ovarian carcinoma, drug combinations, stronger effect = higher value
# [15] = human astrocyte viability loss, single and combined drugs, cytotoxicity control for chromothriptic childhood tumor combination screen, cell-based, BGB or cisplatin IC20 combos (AID 1671460; in the data active = inhibition above about 80%;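 note: cells exposed to compounds for 96 hours before viability readout; 0% = vehicle and 100% = killing control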); conditions: Human astrocytes, drug combinations, stronger effect = higher value
# [16] = target: Calcium-activated potassium channel subunit alpha-1 (Homo sapiens) + Leucine-rich repeat-containing protein 26 (Homo sapiens) (UniProt Q12791+Q2I0M4); experiment: modulators of BK channel variants, profiling panel, selectivity assay, cell-based, U2OS BacMam, thallium flux, beta subunits (AID 1259406;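 active = thallium flux through the channel raised or lowered by more than 3 SD from vehicle-only wells, actives on both sides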;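 note: initial slope of Thallos dye fluorescence rise after thallium is added; log ratio against the mean of 0.3% DMSO vehicle wells on the same plate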); conditions: F380Y/Slo1WT/gamma1, at 30 µM
# Chain of Calcium-activated potassium channel subunit alpha-1 (Homo sapiens) + Leucine-rich repeat-containing protein 26 (Homo sapiens) (Q2I0M4 whole entry, looked up, one chain of several): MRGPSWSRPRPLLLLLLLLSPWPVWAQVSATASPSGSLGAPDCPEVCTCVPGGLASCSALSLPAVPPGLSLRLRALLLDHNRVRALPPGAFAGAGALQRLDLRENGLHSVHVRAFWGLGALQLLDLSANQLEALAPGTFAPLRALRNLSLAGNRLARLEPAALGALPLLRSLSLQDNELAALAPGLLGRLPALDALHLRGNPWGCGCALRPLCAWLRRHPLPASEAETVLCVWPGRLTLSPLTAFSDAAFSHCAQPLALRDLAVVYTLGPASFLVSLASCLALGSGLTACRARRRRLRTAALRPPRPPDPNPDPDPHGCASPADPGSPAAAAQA
# [17] = viability loss in pontine glioma line – cell-based, SU-DIPG-XXV, MIPE5.0, CellTiter-Glo, qHTS, dose response (AID 1347065; cut-off not given, nearly all actives have AC50 up to about 26 µM;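 note: cells exposed to compound for 48 hours before ATP readout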); conditions: CellTiter-Glo ATP luminescence
# [18] = protection against mutant huntingtin cytotoxicity, PC12 cells, LDH release (AID 1610); conditions: PC12 mutant huntingtin toxicity, final LDH at 4 uM, stronger effect = lower value
# [19] = test system: Aerobactin synthetase IucA (Klebsiella pneumoniae); experiment: IucA aerobactin synthetase inhibitors, biochemical, Tocris library, absorbance (AID 1345561); conditions: purified IucA enzyme assay, absorbance (OD) read-out; stronger effect = lower value;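 tested at 8 µM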;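 note: 100% = enzyme without compound and 0% = no enzyme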
# [20] = test system: Neuropilin-2 / VEGF-C interaction (human); experiment: inhibitors of NRP2–VEGF-C binding, biochemical, microplate binding format, z-score (AID 743281); conditions: microplate NRP2/VEGF-C binding assay; stronger effect = lower value
# [21] = measured here: combination with BGB IC40, at 0.05 µM
# [22] = measured here: combination with cisplatin, at 0.5 µM
# [23] = measured here: combination with cisplatin, at 5 µM
# [24] = measured here: combination with BGB at IC20, at 0.5 µM
# [25] = measured here: combination with cisplatin at IC20, at 0.5 µM
# [26] = measured here: combo with BGB at IC20, at 0.5 µM
# [27] = measured here: combo with cisplatin at IC20, at 0.5 µM
# [28] = measured here: inhibition with BGB combination, at 0.05 µM
# [29] = measured here: inhibition with cisplatin combination, at 0.05 µM
# [30] = BGB combination, concentration series, at 5 µM
# [31] = cisplatin combination, concentration series, at 5 µM
# [32] = measured here: combo with BGB IC20, at 0.5 µM
# [33] = measured here: combo with cisplatin IC20, at 0.5 µM
structure (smiles),measurement,setting,value
CNC(=O)Oc1cc(C)c(/C=C/c2cncc(C(=O)NC)c2)c(C)c1,liver cell % of control,[1],111%
same,parasite % of control,[1],110% (inactive)
same,percent of negative control (+Dex),[2],107% (inactive)
same,z-score,[2],1.96
same,z-score,[3],-0.2 (inactive)
same,EGFP object count,[4],1
same,EGFP/DsRed ratio,[4],0.0984 (inactive)
same,fraction signal,[5],-0.0105 (inactive)
O=C(NC1NNC2NNC(c3cccnc3)CC21)C1CC1 (centres undefined),liver cell % of control,[1],79.6%
same,parasite % of control,[1],32.1% (inactive)
same,percent of negative control (+Dex),[2],166% (active)
same,z-score,[2],-0.58
same,z-score,[3],-1.13 (inactive)
same,EGFP object count,[4],52
same,EGFP/DsRed ratio,[4],0.68 (active)
same,fraction signal,[5],0.001 (inactive)
Cn1cc(C2=C(c3cn(CCCNC(N)=N[N+](=O)[O-])c4ccccc34)C(=O)NC2=O)c2ccccc21,liver cell % of control,[1],106%
same,parasite % of control,[1],62.5% (inactive)
same,percent of negative control (+Dex),[2],102% (inactive)
same,z-score,[2],-0.575
same,EGFP object count,[4],2.5
same,EGFP/DsRed ratio,[4],0.0481 (inactive)
same,fraction signal,[5],0.0015 (inactive)
O=P1(N(CCCl)CCCl)NCCCO1 (centres undefined),inhibition,[6],1.05% (inactive)
same,fluorescence ratio,[7],0.99 (inactive)
same,outcome,[8],inactive
same,inhibition,[9]; at 0.5 µM,-27.2% (inactive) and -18.7% (inactive)
same,inhibition,[9]; [21],-28.1% and -17.9%
same,inhibition,[9]; [22],-62% and -22.2%
same,inhibition,[9]; [23],-58.8% and -8.04%
same,inhibition,[10]; at 0.5 µM,-64.7% (inactive) and -26.3% (inactive)
same,inhibition,[10]; [24],-52.1% and -36.9%
same,inhibition,[10]; [25],-105% and -14.6%
same,inhibition,[11]; at 0.5 µM,-15.6% (inactive) and -8.72% (inactive)
same,inhibition,[11]; [26],-13.1% and -5.67%
same,inhibition,[11]; [27],-23.9% and -12.6%
same,inhibition,[12]; at 0.5 µM,-11% (inactive) and -0.72% (inactive)
same,inhibition,[12]; [28],0.467% and -11.6%
same,inhibition,[12]; [29],-17.5% and -3.57%
same,inhibition,[13]; at 0.5 µM,-8.87% (inactive) and -10.9% (inactive)
same,inhibition,[13]; [22],-12.2% and -3.73%
same,inhibition,[13]; [23],-12% and -15.2%
same,inhibition,[14]; [30],-8.88% and 6.63%
same,inhibition,[14]; at 0.5 µM,-10.4% (inactive) and -3.19% (inactive)
same,inhibition,[14]; [31],-43.5% and 10.9%
same,inhibition,[15]; at 0.5 µM,1.59% (inactive) and 8.63% (inactive)
same,inhibition,[15]; [32],0.13% and 3.09%
same,inhibition,[15]; [33],6.54% and 14.4%
same,log fold change Tl+ flux,[16],0.0114 (inactive)
CN(C)[C@@H]1C(=O)C(C(N)=O)=C(O)[C@@]2(O)C(=O)C3=C(O)c4c(O)cccc4[C@@](C)(O)[C@H]3C[C@@H]12,outcome,[17],inactive
O=c1[nH]c2ccccc2n1C1CCN(CCCC(c2ccc(F)cc2)c2ccc(F)cc2)CC1,normalised LDH release,[18],0.918
same,remaining activity,[19],106% (inactive)
CN(C)[C@@H]1C(=O)C(C(N)=O)=C(O)[C@@]2(O)C(=O)C3=C(O)c4c(O)cccc4[C@@](C)(O)[C@H]3[C@H](O)[C@@H]12,normalised LDH release,[18],0.818
same,inhibition,[6],4.86% (inactive)
same,fluorescence ratio,[7],0.85 (inactive)
same,outcome,[8],inactive
same,log fold change Tl+ flux,[16],0.0226 (inactive)
C=C(C)[C@H]1Cc2c(ccc3c2O[C@@H]2COc4cc(OC)c(OC)cc4[C@@H]2C3=O)O1,AC50,[8],8.33 µM (active)
same,AC50,[17],1.18 µM (active)
CCC1(C2=NCCN2)Cc2ccccc2O1 (centres undefined),remaining activity,[19],98.6% (inactive)
CC(NC(C)(C)C)C(=O)c1cccc(Cl)c1 (centres undefined),inhibition,[6],-3.18% (inactive) and 3.75% (inactive)
same,fluorescence ratio,[7],1 (inactive)
same,z-score,[20],-0.243 (inactive) and -0.0135 (inactive)
same,log fold change Tl+ flux,[16],-0.0374 (inactive) and -0.0597 (inactive)
Clc1ccc(COC(Cn2ccnc2)c2ccc(Cl)cc2Cl)cc1 (centres undefined),inhibition,[6],4.1% (inactive)
same,fluorescence ratio,[7],0.94 (inactive)
O=C(O)c1nn(Cc2ccc(Cl)cc2Cl)c2ccccc12,remaining activity,[19],90.4% (inactive)
same,outcome,[17],inactive
CCCC(C)(COC(N)=O)COC(=O)NC(C)C (centres undefined),inhibition,[6],-2% (inactive)
same,fluorescence ratio,[7],0.93 (inactive)
same,log fold change Tl+ flux,[16],0.00552 (inactive)
NCC(O)c1ccc(O)cc1 (centres undefined),remaining activity,[19],96.2% (inactive)
CN1C(=O)CCS(=O)(=O)C1c1ccc(Cl)cc1 (centres undefined),remaining activity,[19],97.1% (inactive)
same,outcome,[8],inactive
Clc1ccc(CO/N=C(\Cn2ccnc2)c2ccc(Cl)cc2Cl)c(Cl)c1,outcome,[20],inactive
C[C@@H]1C[C@@H]([C@H](O)CC2CC(=O)NC(=O)C2)C(=O)[C@@H](C)C1,normalised LDH release,[18],0.469
same,AC50,[17],0.372 µM (active)
CCC1(c2ccc(N)cc2)CCC(=O)NC1=O (centres undefined),inhibition,[6],-2% (inactive)
same,fluorescence ratio,[7],1.04 (inactive)
same,outcome,[17],inactive
same,log fold change Tl+ flux,[16],-0.0199 (inactive)
N[C@@H](Cc1ccc(N(CCCl)CCCl)cc1)C(=O)O,AC50,[8],18.6 µM (active)
O=c1[nH]c2ccccc2n1CCCN1CCC(n2c(=O)[nH]c3cc(Cl)ccc32)CC1,remaining activity,[19],103% (inactive)
same,outcome,[8],inactive
COc1ccc(C(CN(C)C)C2(O)CCCCC2)cc1 (centres undefined),inhibition,[6],1.44% (inactive)
same,fluorescence ratio,[7],0.93 (inactive)
same,z-score,[20],0.57 (inactive)
same,log fold change Tl+ flux,[16],-0.00535 (inactive)
O=C(CCCN1CCC2(CC1)C(=O)NCN2c1ccccc1)c1ccc(F)cc1,remaining activity,[19],101% (inactive)
O=C(O)CCCc1ccc(N(CCCl)CCCl)cc1,inhibition,[6],-4.29% (inactive)
same,fluorescence ratio,[7],1.01 (inactive)
same,inhibition,[9]; at 0.5 µM,1.38% (inactive)
same,inhibition,[9]; [21],-18.1%
same,inhibition,[9]; [22],34.7%
same,inhibition,[9]; [23],17.9%
same,inhibition,[10]; at 0.5 µM,-43.4% (inactive)
same,inhibition,[10]; [24],-73.2%
same,inhibition,[10]; [25],-65.8%
same,inhibition,[11]; at 0.5 µM,-3.23% (inactive)
same,inhibition,[11]; [26],-9.02%
same,inhibition,[11]; [27],0.904%
same,inhibition,[12]; at 0.5 µM,-7.41% (inactive)
same,inhibition,[12]; [28],-22.1%
same,inhibition,[12]; [29],-7.19%
same,inhibition,[13]; at 0.5 µM,-24.2% (inactive)
same,inhibition,[13]; [22],-24.7%
same,inhibition,[13]; [23],-25.9%
same,inhibition,[14]; [30],-9.82%
same,inhibition,[14]; at 0.5 µM,-20.2% (inactive)
same,inhibition,[14]; [31],4.66%
same,inhibition,[15]; at 0.5 µM,-13.8% (inactive)
same,inhibition,[15]; [32],-14.7%
same,inhibition,[15]; [33],-9.75%
same,log fold change Tl+ flux,[16],-0.00393 (inactive)
CC(C)N(CCC(C(N)=O)(c1ccccc1)c1ccccn1)C(C)C (centres undefined),inhibition,[6],-3.53% (inactive)
same,fluorescence ratio,[7],1.04 (inactive)
same,log fold change Tl+ flux,[16],0.0168 (inactive)
c1ccc2nc(N3CCNCC3)ccc2c1,remaining activity,[19],102% (inactive)
O=c1[nH]oc2c1CCNC2,remaining activity,[19],79% (inactive)
